Activity change, negative = inhibition and Potency data for 61 compounds are collected here from PubChem BioAssay AID894 (National Center for Advancing Translational Sciences (NCATS), 2007).

Hit rate of the full screen: of about 150,000 compounds, about 6,500 (4.3%) were called active. Inconclusive results (about 12%) are left out. The call rests on the fitted dose curve; in most records, active means well fitted inhibition curve with a large enough effect (not every such curve was filed as active); inconclusive means small, poorly fitted or top-dose-only effect, or another doubt; inactive means no such curve, though single readings can be large or run the other way. The full list was thinned out, with actives kept by preference.
On the % scale 0 is the no-effect control and ±100 the full control effect; potency means the concentration at half of the fitted maximal effect.

Chain of 15-hydroxyprostaglandin dehydrogenase [NAD(+)] (Homo sapiens) (P15428 whole entry, looked up): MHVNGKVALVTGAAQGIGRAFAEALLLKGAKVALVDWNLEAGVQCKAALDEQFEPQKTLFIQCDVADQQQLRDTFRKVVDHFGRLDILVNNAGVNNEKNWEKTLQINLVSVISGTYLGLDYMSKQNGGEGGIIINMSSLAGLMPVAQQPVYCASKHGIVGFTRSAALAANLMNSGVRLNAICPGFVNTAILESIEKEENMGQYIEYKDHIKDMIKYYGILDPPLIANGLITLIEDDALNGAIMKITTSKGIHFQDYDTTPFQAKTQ

This assay has as its target 15-hydroxyprostaglandin dehydrogenase [NAD(+)] (Homo sapiens) (UniProt P15428). Briefly: qHTS Assay for Inhibitors of HPGD (15-Hydroxyprostaglandin Dehydrogenase). The conditions noted are these: purified HPGD, NADH fluorescence kinetic, PGE2 substrate; activity change, negative = inhibition: active compounds read low. In short, it runs like this:
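20 nM HPGD preincubated 15 min at room temperature with compound in 50 mM Tris-HCl pH 8, 0.01% Tween 20. Started with 1 mM NAD+ and 30 uM prostaglandin E2; NADH fluorescence (360/450 nm) read 5 times over 30-s intervals, last minus first.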
(In general: qHTS replaces the single test concentration by a dilution series.)
Regarding `CC1CCN(c2ccc(C(=O)Nc3nnc(C4CC4)s3)cc2[N+](=O)[O-])CC1`, the activity change, negative = inhibition is -7.37% (inactive).

Take `CC1CCCCN1CC(=O)NCc1ccc2c(c1)OCO2` (stereo unspecified): the Potency is 8.91 µM (active).

For `O=C(NCC1CCCO1)c1ccc2ccccc2n1` (stereo unspecified), the activity change, negative = inhibition was -27.3% (inactive).

Regarding `CC(C)=C(NC(=O)c1ccccc1)C(=O)N/N=C(\C)c1ccccc1O`, the activity change, negative = inhibition is -7.72% (inactive).

For the compound `c1c2c(cc3sc(N4CCCCC4)nc13)OCCO2`, the Potency was 25.1 µM (active).

`Cc1cc(NS(=O)(=O)c2ccccc2)no1`: the activity change, negative = inhibition was -11.9% (inactive).

Regarding `CCCNC(=O)c1ccccc1NC(=O)CSCc1ccc(OC)cc1`, the activity change, negative = inhibition was -5.31% (inactive).

With `Cc1c(Br)c([N+](=O)[O-])nn1CC(=O)Nc1sc2c(c1C(=O)OC(C)C)CCC(C)C2` (stereo unspecified), the activity change, negative = inhibition is -1.95% (inactive).

In the case of `COc1ccc(-c2nc3c(c4c2C[C@H](c2ccccc2)OC4)CN(C(=O)C2CC2)CC3)c(C)c1`, the activity change, negative = inhibition was -7.07% (inactive).

In the case of `Cc1cc2cc(CNC(=O)c3cccs3)ccc2[nH]1`, the Potency is 7.08 µM (active).

Take `CCn1nc(C)c(/C=N/NC(=O)Cc2ccc(Cl)cc2)c1C`: the activity change, negative = inhibition is -9.17% (inactive).

Take `CCOC(=O)Cc1csc(NC(=O)CSc2ccc(Br)cc2)n1`: the activity change, negative = inhibition was -1.05% (inactive).

For the compound `COC(=O)N1C(/C=C/C=C/c2ccc(OC)cc2)=Cc2ccccc2C1CC(C)=O` (stereo unspecified), the activity change, negative = inhibition is -15% (inactive).

As for `COC(=O)c1ccc(CSc2nc3cc(Cl)ccc3o2)cc1`, the activity change, negative = inhibition was -20.6% (inactive).

`C=CCSC1=C(C#N)C(c2cc(Br)c(O)c(OC)c2)CC(=O)N1` (stereo unspecified): the Potency was 17.8 µM (active).

With `CC1CN(C(=S)SCC(=O)c2ccccc2)CC(C)O1` (stereo unspecified), the activity change, negative = inhibition is -10.1% (inactive).

In the case of `CSc1c(SCc2ccccc2)cnn(Cc2ccccc2)c1=O`, the Potency was 25.1 µM (active).

Consider `CCc1ccc(NC(=O)C(C)OC(=O)/C=C/c2cccc([N+](=O)[O-])c2)cc1` (stereo unspecified), for which the activity change, negative = inhibition was -2.79% (inactive).

Take `Cc1scc(C(=O)NNC(=S)NCc2ccccc2)c1C`: the activity change, negative = inhibition was -7.44% (inactive).

For the compound `Cc1cccc(C)c1NC(=O)CSc1nnc(-c2ccccc2)n1Cc1ccc2c(c1)OCO2`, the activity change, negative = inhibition was -8.72% (inactive).

On to `CCCC(NC(=O)c1ccco1)c1nc2ccccc2[nH]1` (stereo unspecified), for which the activity change, negative = inhibition is -3.61% (inactive).

Regarding `CC(=O)CC(c1ccccc1)C1C(=O)Oc2ccccc2C1=O` (stereo unspecified), the activity change, negative = inhibition was -12.2% (inactive).

For the compound `Cc1ccc(S(=O)(=O)N2CCC(N3CCCCCC3)CC2)cc1`, the activity change, negative = inhibition is -7.84% (inactive).

For the compound `Cc1cnc(NC(=O)CSc2nnc(C)s2)s1`, the activity change, negative = inhibition is -0.21% (inactive).

`CC(=O)Nc1ccc(S(=O)(=O)NC(C)C(=O)OCC(=O)NC2CCCC2)cc1` (stereo unspecified): the activity change, negative = inhibition was -4.32% (inactive).

`CCn1c(SCC(=O)NCC2CCCO2)nc2cc(S(=O)(=O)N3CCCCC3)ccc21` (stereo unspecified): the activity change, negative = inhibition is -12.7% (inactive).

Take `Cc1nn(-c2ccccc2)c(Cl)c1C(=O)Nc1ccccc1`: the Potency was 14.1 µM (active).

For `O=C(NNC(=S)Nc1ccc(Br)cc1Cl)c1ccco1`, the activity change, negative = inhibition is -15.2% (inactive).

As to `Cc1ccc(Cl)cc1N1CCN(C(=O)c2cccc3c(=O)c(C)c(-c4ccccc4)oc23)CC1`, the activity change, negative = inhibition was 0.844% (inactive).

Turning to `CCOc1ccc(NC(=O)CSc2ncnc3c2sc2ccccc23)cc1`, the activity change, negative = inhibition is -9.21% (inactive).

Consider `COc1cccc2c(O)cc(=O)n(C)c12`, for which the activity change, negative = inhibition was -2.82% (inactive).

`O=C(NC(CC(=O)N1CCN(c2ccccc2)CC1)c1ccccc1)c1ccccc1Cl` (stereo unspecified): the activity change, negative = inhibition is -5.04% (inactive).

For `O=C(Nc1ccc(Cl)cc1)c1ccsn1`, the activity change, negative = inhibition was -18.4% (inactive).

`CC(C)Oc1ccc(CCc2n[nH]c(=S)n2Cc2ccccc2)cc1`: the Potency was 10 µM (active).

Turning to `Cc1ccc(/C=N\n2c(-c3ccccc3)n[nH]c2=S)s1`, the Potency was 11.2 µM (active).

With `O=C(NC(Nc1nc2ccc([N+](=O)[O-])cc2s1)(C(F)(F)F)C(F)(F)F)c1ccccc1`, the activity change, negative = inhibition is -5.24% (inactive).

Regarding `COc1ccc(-n2nnnc2-c2nc3ccccc3s2)cc1`, the activity change, negative = inhibition was -14.9% (inactive).

Take `CCn1c(CNc2ccc(OC)cc2)nnc1SCC(=O)c1ccc(OC)cc1`: the Potency was 14.1 µM (active).

Turning to `CCOC(=O)c1sc(NC(=O)CSc2nnc(-c3ccco3)o2)c(C(=O)OCC)c1C`, the activity change, negative = inhibition was -18.6% (inactive).

For the compound `Cc1sc2nc(CSCC(=O)Nc3c(Cl)cccc3Cl)[nH]c(=O)c2c1C`, the activity change, negative = inhibition is -14% (inactive).

For `C/C(=C\c1ccccc1)C1NC(=O)c2c(sc3c2CCCC3)N1` (stereo unspecified), the activity change, negative = inhibition was -3.55% (inactive).

As to `O=c1nc2s/c(=C\c3ccco3)c(=O)n2nc1Cc1ccccc1`, the activity change, negative = inhibition is -22.5% (inactive).

Consider `O=C(Oc1ccc([N+](=O)[O-])cc1)c1ccc(Cl)c(S(=O)(=O)N2CCCCC2)c1`, for which the activity change, negative = inhibition is -21.8% (inactive).

`CCOC(=O)C1CCN(c2ccc(C(=O)O)cc2[N+](=O)[O-])CC1`: the activity change, negative = inhibition is -3.84% (inactive).

Regarding `CC(C)c1ccc(Nc2ncccc2C#N)cc1`, the Potency is 25.1 µM (active).

Turning to `Cc1ccccc1CN(c1ccc(C(=O)NCC2CCCO2)cc1)S(C)(=O)=O` (stereo unspecified), the activity change, negative = inhibition was -4.02% (inactive).

For the compound `Cc1ccc(/C=C/C(=O)Nc2cc(S(=O)(=O)N3CCCCCC3)ccc2OCC(F)(F)F)o1`, the activity change, negative = inhibition was -24.4% (inactive).

Regarding `C=CCOc1c(Br)cc(/C=N\n2nnnc2N)cc1OC`, the activity change, negative = inhibition is -12.6% (inactive).

Take `Cc1ccc(C(=O)/C=C/Nc2ccc(S(=O)(=O)Nc3onc(C)c3C)cc2)cc1`: the activity change, negative = inhibition is -26.4% (inactive).

On to `O=C(NCCc1ccccc1)c1ccc(NC2=NC3CS(=O)(=O)CC3S2)cc1` (stereo unspecified), for which the activity change, negative = inhibition is -15.7% (inactive).

Take `N=c1n(CCc2ccccc2)c2ccccc2n1Cc1ccccc1F`: the activity change, negative = inhibition is -8.4% (inactive).

Regarding `S=c1[nH]nc(SCc2ccccc2Cl)c2[nH]cnc12`, the Potency is 1.26 µM (active).

Regarding `c1ccc2sc(SCCSc3nc4ccccc4s3)nc2c1`, the activity change, negative = inhibition is 0.386% (inactive).

Consider `N=C1C(=O)OCC1c1ccccc1NC(=O)CN1CCCCC1` (stereo unspecified), for which the activity change, negative = inhibition is -11.6% (inactive).

In the case of `COc1ccccc1N1CCN(C(=O)C(=O)N/N=C/c2ccccc2F)CC1`, the activity change, negative = inhibition is -6.15% (inactive).

As to `CCOC(=O)c1sc(=S)n2c1[nH]c(=O)c1ccc(C(=O)OC)cc12`, the Potency is 8.91 µM (active).

With `O=C(CSc1nnc(-c2cccs2)n1-c1ccccc1)NCc1ccco1`, the activity change, negative = inhibition is -2.44% (inactive).

As for `S=C(NCC1COc2ccccc2O1)Nc1ccc(Br)cc1` (stereo unspecified), the activity change, negative = inhibition is -26.7% (inactive).

For `COC(=O)C(C(=O)OC)[C@@H](NC=O)c1ccccc1`, the activity change, negative = inhibition was -1.83% (inactive).

Turning to `COc1cccc(NC(=S)NCCCN2CCOCC2)c1`, the activity change, negative = inhibition was -6.46% (inactive).

For `COCCCN(C(=S)Nc1c(C)cc(C)cc1C)C(C)c1ccncc1` (stereo unspecified), the activity change, negative = inhibition is -0.352% (inactive).
